Experimental data: ChEMBL document CHEMBL3988442, “University of Dundee, Small-Polar-MMV Screening Library” (2021)
For some of these results: Entries with a potency or affinity are not part of this list.

Assays:
Set-up in all cases: scale not given: direction of the effect not stated beside the values
[1] = molecular target: Protein translocase subunit SecA (Escherichia coli (strain K12)) (UniProt P10408); experiment: Assay to Identify E. coli SecA ATPase Inhibitors; type: functional; conditions: 30 µM
[2] = molecular target: T1, Ubiquitin-activating enzyme e1, putative (Leishmania donovani (strain BPK282A1)) (UniProt E9BSI1); experiment: Leishmania donovani Ubiquitin Activating Enzyme (LdE1); type: functional; conditions: 30 µM
T1 sequence (whole entry): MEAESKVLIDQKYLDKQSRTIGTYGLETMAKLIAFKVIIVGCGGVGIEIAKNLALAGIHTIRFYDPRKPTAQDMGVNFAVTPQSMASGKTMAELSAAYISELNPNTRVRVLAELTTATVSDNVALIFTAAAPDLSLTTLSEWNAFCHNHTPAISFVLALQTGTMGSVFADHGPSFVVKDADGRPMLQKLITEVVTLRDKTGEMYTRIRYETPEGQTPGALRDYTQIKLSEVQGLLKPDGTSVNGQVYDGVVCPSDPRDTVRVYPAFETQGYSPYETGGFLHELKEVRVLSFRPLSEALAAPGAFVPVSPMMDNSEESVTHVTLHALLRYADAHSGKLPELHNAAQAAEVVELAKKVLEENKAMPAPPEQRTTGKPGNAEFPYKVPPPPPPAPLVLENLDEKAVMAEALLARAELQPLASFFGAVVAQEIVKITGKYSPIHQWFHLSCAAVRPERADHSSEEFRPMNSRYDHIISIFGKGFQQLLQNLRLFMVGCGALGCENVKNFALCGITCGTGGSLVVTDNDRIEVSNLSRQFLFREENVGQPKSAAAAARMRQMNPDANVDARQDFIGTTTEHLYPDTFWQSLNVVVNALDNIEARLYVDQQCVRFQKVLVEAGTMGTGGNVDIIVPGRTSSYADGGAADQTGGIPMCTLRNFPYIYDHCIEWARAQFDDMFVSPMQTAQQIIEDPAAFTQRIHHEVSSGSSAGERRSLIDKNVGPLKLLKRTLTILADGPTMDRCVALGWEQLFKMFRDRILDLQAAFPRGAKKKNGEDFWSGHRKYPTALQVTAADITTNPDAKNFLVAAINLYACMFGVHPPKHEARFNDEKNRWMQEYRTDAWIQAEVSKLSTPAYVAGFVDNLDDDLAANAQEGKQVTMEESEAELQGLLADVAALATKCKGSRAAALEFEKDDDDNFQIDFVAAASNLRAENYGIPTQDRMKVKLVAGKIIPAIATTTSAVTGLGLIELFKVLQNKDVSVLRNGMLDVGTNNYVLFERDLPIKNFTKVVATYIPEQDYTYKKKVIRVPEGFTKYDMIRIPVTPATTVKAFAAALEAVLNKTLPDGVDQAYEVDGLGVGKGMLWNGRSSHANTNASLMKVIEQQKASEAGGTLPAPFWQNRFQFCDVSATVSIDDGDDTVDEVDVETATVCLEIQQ

[3] = molecular target: AMP-activated protein kinase, AMPK (Homo sapiens) (UniProt P54646+O43741+P54619+Q9UGJ0+Q9Y478+Q13131+Q9UGI9); experiment: AMP-dependent Kinase enzyme assay. An in vitro enzyme assay that detects ADP turnover that is directly proportional to AMPK activity. This uses naive AMPK that is activated during the assay with MK-8722; type: functional; conditions: 30 µM
[4] = molecular target: Sialic acid-binding Ig-like lectin 9 (Homo sapiens) (UniProt Q9Y336); experiment: Hs-Siglec9 ALPHAscreen SOP 20170721; conditions: 10 µM
Trypanosoma cruzi = experiment: Trypanosoma cruzi phosphomannomutase and mannose-1-phosphate guanylyltransferase assay; type: functional; conditions: 10 µM
[5] = molecular target: T2, Arginase-2, mitochondrial (Homo sapiens) (UniProt P78540); experiment: in vitro enzyme assay to detect the production of urea directly proportional to the activity of Arginase II; type: functional; conditions: 33.3 µM; note: in the data most compounds retested in dose-response had high values
T2 sequence (whole entry): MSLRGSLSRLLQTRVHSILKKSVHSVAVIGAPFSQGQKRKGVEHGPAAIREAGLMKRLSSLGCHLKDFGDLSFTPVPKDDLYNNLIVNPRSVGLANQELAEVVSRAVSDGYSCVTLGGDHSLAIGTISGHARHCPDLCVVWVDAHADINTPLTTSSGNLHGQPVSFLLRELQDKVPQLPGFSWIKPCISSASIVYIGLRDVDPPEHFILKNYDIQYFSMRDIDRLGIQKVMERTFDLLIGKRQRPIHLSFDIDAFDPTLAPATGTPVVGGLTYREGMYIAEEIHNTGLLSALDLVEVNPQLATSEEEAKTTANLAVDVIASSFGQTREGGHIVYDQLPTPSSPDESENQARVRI

[6] = molecular target: T3, Proteasome subunit beta (Trypanosoma cruzi) (UniProt O96673); experiment: Trypanosoma cruzi proteasome chymotrypsin-like activity (TcProtChymo) assay.; note: in the data most compounds retested in dose-response had high values; type: functional; conditions: 9.37 µM
T3 sequence (whole entry): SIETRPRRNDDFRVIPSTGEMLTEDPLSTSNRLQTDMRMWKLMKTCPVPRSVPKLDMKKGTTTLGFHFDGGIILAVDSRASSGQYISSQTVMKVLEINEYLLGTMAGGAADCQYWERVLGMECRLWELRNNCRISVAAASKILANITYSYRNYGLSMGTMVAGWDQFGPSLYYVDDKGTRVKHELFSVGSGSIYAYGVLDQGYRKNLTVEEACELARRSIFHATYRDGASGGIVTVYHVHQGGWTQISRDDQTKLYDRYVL

Homo sapiens = species: Homo sapiens; experiment: To identify inhibition of the IFN signalling (Jak-Stat) pathway via expression of an eGFP reporter gene under the control of an IFN-stimulated response element (ISRE) containing MxA promoter.; type: functional; conditions: 30 µM
[7] = molecular target: T4, Tyrosyl-tRNA synthetase, putative (Trypanosoma cruzi (strain CL Brener)) (UniProt Q4DSP6); experiment: Trypanosoma cruzi tyrosyl tRNA synthetase (TcYRS) _High Tyrosine SOP; type: functional; conditions: 30 µM; note: in the data most compounds retested in dose-response had high values
T4 sequence (whole entry): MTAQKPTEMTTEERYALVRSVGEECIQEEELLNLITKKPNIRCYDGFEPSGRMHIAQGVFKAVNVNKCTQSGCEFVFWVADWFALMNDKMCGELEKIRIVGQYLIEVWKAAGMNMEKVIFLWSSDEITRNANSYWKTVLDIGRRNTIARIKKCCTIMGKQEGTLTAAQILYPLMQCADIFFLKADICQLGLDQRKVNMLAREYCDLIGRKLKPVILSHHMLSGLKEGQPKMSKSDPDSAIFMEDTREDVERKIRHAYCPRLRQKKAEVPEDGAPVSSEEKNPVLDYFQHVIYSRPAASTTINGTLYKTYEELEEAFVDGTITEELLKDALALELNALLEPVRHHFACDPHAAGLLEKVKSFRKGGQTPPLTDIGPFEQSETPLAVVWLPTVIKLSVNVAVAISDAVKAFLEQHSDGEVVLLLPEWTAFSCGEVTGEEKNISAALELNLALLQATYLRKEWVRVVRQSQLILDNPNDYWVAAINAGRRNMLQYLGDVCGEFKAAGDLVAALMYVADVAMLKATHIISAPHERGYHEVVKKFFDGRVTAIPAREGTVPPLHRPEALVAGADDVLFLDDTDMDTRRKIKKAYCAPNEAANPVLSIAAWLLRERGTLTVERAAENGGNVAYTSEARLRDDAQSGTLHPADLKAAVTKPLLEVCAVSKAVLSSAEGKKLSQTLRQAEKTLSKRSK

[8] = molecular target: T4, Tyrosyl-tRNA synthetase, putative (Trypanosoma cruzi (strain CL Brener)); experiment: Trypanosoma cruzi tyrosyl tRNA synthetase (TcYRS) SOP; type: functional; conditions: 30 µM
[9] = molecular target: Chromo domain-containing protein 1 (Saccharomyces cerevisiae (strain ATCC 204508 / S288c) (Baker's yeast)) (UniProt P32657); experiment: ScCHD-1 Enzyme Inhibition Assay; type: functional; conditions: 30 µM; note: in the data most compounds retested in dose-response had high values
Sequence of Chromo domain-containing protein 1 (Saccharomyces cerevisiae (strain ATCC 204508 / S288c) (Baker's yeast)) (P32657 whole entry, the tested form may be a part): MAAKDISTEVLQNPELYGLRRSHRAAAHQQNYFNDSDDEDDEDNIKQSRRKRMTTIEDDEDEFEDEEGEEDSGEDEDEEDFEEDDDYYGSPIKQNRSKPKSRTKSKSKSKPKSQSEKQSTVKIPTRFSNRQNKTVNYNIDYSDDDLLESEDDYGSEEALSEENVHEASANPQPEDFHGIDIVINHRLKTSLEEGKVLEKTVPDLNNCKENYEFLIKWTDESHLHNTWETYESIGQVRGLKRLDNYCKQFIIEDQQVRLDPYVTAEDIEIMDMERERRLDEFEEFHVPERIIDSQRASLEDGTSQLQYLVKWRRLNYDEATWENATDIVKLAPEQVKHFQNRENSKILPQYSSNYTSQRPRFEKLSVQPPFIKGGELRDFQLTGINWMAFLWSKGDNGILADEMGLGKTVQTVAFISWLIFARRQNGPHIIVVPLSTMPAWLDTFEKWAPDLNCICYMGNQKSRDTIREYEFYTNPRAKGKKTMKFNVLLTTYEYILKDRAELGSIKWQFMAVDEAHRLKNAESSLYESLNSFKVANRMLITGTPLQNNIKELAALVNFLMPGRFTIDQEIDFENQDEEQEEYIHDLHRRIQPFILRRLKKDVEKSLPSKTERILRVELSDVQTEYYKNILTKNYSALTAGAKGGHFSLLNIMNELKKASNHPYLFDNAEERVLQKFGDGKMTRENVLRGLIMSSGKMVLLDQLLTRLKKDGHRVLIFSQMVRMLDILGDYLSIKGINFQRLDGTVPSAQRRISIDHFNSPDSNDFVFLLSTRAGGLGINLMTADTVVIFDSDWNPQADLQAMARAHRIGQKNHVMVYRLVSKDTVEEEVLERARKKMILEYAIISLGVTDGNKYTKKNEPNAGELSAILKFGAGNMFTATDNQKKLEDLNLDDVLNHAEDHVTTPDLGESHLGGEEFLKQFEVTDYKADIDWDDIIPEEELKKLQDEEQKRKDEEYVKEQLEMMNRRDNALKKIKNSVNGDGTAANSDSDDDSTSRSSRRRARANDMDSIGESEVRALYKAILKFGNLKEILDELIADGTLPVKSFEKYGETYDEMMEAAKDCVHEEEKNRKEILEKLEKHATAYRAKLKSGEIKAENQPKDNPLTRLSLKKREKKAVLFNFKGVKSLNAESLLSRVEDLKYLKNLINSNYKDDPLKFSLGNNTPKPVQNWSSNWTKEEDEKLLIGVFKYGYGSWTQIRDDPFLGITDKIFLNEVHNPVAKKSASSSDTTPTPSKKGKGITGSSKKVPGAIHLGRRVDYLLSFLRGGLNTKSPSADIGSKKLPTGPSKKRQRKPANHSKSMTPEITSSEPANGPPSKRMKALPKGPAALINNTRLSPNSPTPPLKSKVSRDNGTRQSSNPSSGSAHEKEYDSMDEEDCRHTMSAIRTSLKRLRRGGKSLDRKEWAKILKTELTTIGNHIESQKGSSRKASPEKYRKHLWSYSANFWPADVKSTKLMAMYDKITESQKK

Sequence of Sialic acid-binding Ig-like lectin 9 (Homo sapiens) (Q9Y336 whole entry): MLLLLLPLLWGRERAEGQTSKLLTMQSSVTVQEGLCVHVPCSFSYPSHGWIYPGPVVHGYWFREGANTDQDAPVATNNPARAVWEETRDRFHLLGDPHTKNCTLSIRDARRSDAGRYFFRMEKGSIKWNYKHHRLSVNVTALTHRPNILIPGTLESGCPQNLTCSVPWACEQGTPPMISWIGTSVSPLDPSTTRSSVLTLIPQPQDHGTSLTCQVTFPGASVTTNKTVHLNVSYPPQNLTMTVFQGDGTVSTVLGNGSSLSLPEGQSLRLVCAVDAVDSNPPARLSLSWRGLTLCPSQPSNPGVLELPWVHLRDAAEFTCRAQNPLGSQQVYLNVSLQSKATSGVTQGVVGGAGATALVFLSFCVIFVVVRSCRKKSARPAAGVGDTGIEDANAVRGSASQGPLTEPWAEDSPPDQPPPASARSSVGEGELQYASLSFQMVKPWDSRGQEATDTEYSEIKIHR
Sequence of Protein translocase subunit SecA (Escherichia coli (strain K12)) (P10408 whole entry): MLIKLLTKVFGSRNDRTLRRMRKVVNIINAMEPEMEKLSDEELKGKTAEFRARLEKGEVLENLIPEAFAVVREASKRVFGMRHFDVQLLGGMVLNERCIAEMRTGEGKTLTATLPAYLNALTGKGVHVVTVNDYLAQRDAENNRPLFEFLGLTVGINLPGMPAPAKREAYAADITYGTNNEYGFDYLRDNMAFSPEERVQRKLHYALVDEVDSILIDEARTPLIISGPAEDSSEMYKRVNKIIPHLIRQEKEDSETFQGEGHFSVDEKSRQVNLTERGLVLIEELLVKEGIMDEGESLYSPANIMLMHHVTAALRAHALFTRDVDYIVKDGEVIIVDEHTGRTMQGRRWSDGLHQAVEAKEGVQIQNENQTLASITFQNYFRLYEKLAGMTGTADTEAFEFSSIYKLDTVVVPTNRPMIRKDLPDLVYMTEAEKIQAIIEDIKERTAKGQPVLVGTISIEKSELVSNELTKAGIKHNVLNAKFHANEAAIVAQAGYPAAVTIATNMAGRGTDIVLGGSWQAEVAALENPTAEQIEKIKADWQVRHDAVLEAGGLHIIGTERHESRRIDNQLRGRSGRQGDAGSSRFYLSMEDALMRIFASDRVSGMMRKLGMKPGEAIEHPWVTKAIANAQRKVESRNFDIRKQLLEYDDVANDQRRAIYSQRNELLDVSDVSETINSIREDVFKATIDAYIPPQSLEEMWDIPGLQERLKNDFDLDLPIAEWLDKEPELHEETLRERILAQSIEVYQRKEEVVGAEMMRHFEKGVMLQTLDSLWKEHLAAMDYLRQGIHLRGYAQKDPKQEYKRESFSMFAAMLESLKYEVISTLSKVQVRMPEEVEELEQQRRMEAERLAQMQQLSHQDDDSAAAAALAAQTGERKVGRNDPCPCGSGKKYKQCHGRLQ

Structure (SMILES)	Percent Effect [1] [%]	Percent Effect [2] [%]	Percent Effect [3] [%]	Percent Effect [4] [%]	Percent Effect (Trypanosoma cruzi) [%]	Percent Effect [5] [%]	Percent Effect [6] [%]	Percent Effect (Homo sapiens) [%]	Percent Effect [7] [%]	Percent Effect [8] [%]	Percent Effect [9] [%]
COc1cccc(C(=O)N2CCCCC2CNC(N)=O)c1 (stereo not given)	-9.94	5.26	4.5	4.83	-4.58	-3.6	0.0846	1.79	3.45	6.17	0.323
Cc1cc(C(=O)N2CCc3nnc(N)cc3C2)c(C)n1C1CC1	-4.88	8.86	-10.1	0.435	-1.95	-3.23	20.1	2.81	7.29	17.7	-16.9
O=C(NCCN1CCOCC1)NCC(O)c1cccc(F)c1 (stereo not given)	-4.85	16.2	-10.5	13.6	5.75	-6.01	4.68	10.8	5.42	11.1	-10.8
Cc1nc(C2CCCN(C(=O)c3ccco3)C2)no1 (stereo not given)	-7.21	1.27	1.16	-2.53	-0.308	-0.645	1.37	16	1.04	-7.59	-4.36
COc1cccc2c1ccn2CCNC(=O)C(C)C	-1.68	20	0.539	3.44	0.393	-1.94	18.5	26.9	7.41	12.8	-3.78
Cc1ccc2c(c1)c(CNC(=O)C1CCN(C(C)C)CC1)nn2C	2.34	5.41	-3.84	-0.447	-0.579	-2.38	12.9	-16.3	4.76	14.6	-3.28
COC(=O)CN(C)C1CCc2ccccc21 (stereo not given)	-0.581	15.8	1.01	8.14	1.5	5.36	18.4	-4.6	7.35	9.76	-8.13
CS(=O)(=O)NCC1CCCN(C(=O)Nc2ccccc2Cl)C1 (stereo not given)	-1.65	13.2	8.6	0.518	1.66	-5.92	15.2	29.4	7.45	18.2	-7.52
CCn1cc(CN2CCCN(C(=O)c3sccc3C#N)CC2)cn1	-4.12	2.53	-2.86	-2.29	-1.04	-1.14	-7.94	-14	2.46	3.8	4.04
Cn1cc(CNCCn2cccn2)c(-c2cccnc2)n1	-3.75	0	-3.89	-4.32	-1.66	0.744	13.8	-1.72	-1.07	1.24	2.43
Cc1cc(CN(C)C(=O)NCc2cccc(N3CCCC3=O)c2)no1	-4.74	7.59	-1.15	7.78	6.14	-4.94	-4.5	-10.2	1.48	1.27	-1.62
Cc1ccc(CNC(=O)NCc2cccnc2N(C)C)s1	-4.97	15.6	7.34	4.07	-4.68	-3.2	1.35	19.1	8.74	12.2	-5.69
Cc1cccn2c(=O)cc(CN3CCCCC3Cn3cncn3)nc12 (stereo not given)	-9.82	-2.7	-1.37	-1.48	-4.2	-1.74	9.53	-10.4	-1.07	-6.17	-6.48
Cc1cccc(CN2C(=O)CO[C@@H]3CN(Cc4nccn4C)C[C@H]32)c1	0.226	10.8	-0.86	-6.69	3.91	25.8	20.5	12.6	9.9	18.3	-3.16
CO[C@@H]1CC[C@H]2[C@H]1OCCN2C(=O)COc1ccc(F)cc1	0.9	-2.7	12.4	0.225	-4.01	3.5	15.3	3.76	4.32	-2.56	0.177
CN(Cc1nccn1CC(F)(F)F)C(=O)c1ccc(F)cc1F	-4.89	5.26	5.36	6.23	-5.16	-5.92	12.8	-12.9	6.38	7.79	3.79
c1cncc(-c2nccc(CN3CCCC3)n2)c1	-0.958	6.76	11.4	-5.74	2.37	-22	19.5	-2.71	9.68	14.3	-16.2
CCC1CN(CCC(=O)N(C)C)CCN1CCOC (stereo not given)	-1.46	16.2	-11.9	3.32	2.74	-0.401	5.04	-13.9	8.37	25.9	-3.8
COc1cc(C(C)=O)ccc1OCC(=O)N(C)Cc1cnn(C)c1	-4.48	21.1	-7.57	7.64	4.76	1.44	6.18	6.99	6.4	25.9	-10.6
c1cc2n(n1)CC(CNCc1ccc(OC3CCCCC3)nc1)CN2 (stereo not given)	-2.12	18.2	1.34	5.86	7.49	-1.78	5.41	-2.37	9.71	21.9	-7.9
